Assay outcomes as filed in PubChem.
Shown is part of a subset that was picked to be rich in hits.
KDM5B inh = inhibitors of human KDM5B histone demethylase; Q9UGL1; KDM5B demethylase, FDH-coupled NADH fluorescence (FDH is formaldehyde dehydrogenase); Potency, µM (doses to about 57.7 µM), usual class: inhibitors; 220,000 tested, 2.6% active; AID 1347165; active means well fitted inhibition curve with a large enough effect; further: nearly all actives have a fitted effect of over 70% in size
Target sequence (Q9UGL1 whole entry, looked up): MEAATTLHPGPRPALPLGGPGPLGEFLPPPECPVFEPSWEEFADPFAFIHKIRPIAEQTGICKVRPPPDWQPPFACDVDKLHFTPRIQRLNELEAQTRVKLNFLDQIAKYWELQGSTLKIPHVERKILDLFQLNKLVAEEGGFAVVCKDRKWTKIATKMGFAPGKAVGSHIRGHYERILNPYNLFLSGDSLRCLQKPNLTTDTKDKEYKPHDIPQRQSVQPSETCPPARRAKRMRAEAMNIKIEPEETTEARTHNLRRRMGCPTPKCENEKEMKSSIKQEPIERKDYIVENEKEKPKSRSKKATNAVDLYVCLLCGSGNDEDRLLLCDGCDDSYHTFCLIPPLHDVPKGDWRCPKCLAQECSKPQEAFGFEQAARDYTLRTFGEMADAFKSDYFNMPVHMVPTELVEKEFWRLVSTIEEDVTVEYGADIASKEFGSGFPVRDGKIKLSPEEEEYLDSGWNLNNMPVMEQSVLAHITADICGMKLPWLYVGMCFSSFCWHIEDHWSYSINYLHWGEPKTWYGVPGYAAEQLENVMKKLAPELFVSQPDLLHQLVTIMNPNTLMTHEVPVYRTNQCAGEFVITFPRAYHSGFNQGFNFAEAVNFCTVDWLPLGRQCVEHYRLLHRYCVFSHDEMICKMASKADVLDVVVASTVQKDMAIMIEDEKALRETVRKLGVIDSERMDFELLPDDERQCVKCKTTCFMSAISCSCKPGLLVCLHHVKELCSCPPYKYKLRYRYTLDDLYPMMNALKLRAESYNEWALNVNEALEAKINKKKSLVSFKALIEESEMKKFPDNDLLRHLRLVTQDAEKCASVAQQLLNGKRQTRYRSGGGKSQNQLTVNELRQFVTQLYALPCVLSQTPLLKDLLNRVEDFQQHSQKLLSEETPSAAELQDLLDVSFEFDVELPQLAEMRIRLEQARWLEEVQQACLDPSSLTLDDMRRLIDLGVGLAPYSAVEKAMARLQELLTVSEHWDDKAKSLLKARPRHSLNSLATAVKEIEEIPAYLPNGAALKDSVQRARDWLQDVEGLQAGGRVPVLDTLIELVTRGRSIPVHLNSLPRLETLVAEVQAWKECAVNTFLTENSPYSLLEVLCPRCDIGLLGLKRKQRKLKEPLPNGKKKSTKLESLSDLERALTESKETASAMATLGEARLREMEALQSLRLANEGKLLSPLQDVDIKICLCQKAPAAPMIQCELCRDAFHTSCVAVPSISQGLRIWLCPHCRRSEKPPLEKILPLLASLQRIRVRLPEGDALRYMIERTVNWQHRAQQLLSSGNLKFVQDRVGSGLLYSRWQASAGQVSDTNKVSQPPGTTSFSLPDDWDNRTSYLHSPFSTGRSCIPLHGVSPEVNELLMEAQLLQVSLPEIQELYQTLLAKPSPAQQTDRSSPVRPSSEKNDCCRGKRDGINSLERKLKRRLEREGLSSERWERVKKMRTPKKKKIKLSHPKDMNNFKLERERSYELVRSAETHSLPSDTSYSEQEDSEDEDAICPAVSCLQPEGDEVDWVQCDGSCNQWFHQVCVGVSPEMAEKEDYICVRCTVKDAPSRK
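KDM5BΔAP (200 nM final) in 50 mM HEPES pH 7.5, 0.01% Tween-20 was preincubated 10 min at RT with compound over a concentration range. Substrate mix (H3K4me3 12.5 µM, α-KG 25 µM, Fe²⁺, ascorbate, NAD⁺, FDH) was added, and NADH fluorescence change over 30 min gave dose-response curves.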
A number is an active result; 0 = inactive.

SMILES	KDM5B inh
CCc1nc2c(c(-c3ccc(Cl)cc3)n1)CCN(CC1CC1)CC2	28.2µM
O=C1CSc2ccc(C(=O)Nc3ccc(OC(F)F)cc3)cc2N1	0
COc1ccccc1-c1nc(C(=O)NCc2cccnc2)n2ccncc12	79µM
COc1ccc(-c2nc3c(C)cccc3cc2CN2CCC(O)CC2)cc1OC	0
O=C(Nc1ccccc1F)N1CC2CCC(C1)N2Cc1ccc(-c2cc(F)cc(F)c2)cc1	0
Cc1ccc(C23CC4CC(CC(Cl)(C4)C2)C3)cc1[N+](=O)[O-]	0
Cc1ccc(/C=C/C(=O)O)c(Br)c1	0
O=C(O)/C=C/c1ccc(Br)cc1	0
O=C(O)C[C@@H]1CCN(C(=O)Nc2ccc(C(F)(F)F)cc2)C[C@@H]1CCN1C[C@@H]2C[C@H](C1)c1cccc(=O)n1C2	0
CN(C)C[C@@H]1CN(c2ccccn2)C[C@H]1NC(=O)c1ccc(C#N)cc1	0
O=C(O)Cc1ccc(N2C(=O)C(=O)/C(=C(/O)c3ccccc3Cl)C2c2ccc(C(=O)O)cc2)cc1 (stereo not drawn)	0
O=C(Cc1cccc(Cl)c1)NCc1ccnc2[nH]ccc12	0
O=C(N[C@H]1CO[C@H]2[C@@H]1OC[C@@H]2Nc1nccc(-c2ccco2)n1)c1ccco1	39.8µM
COCc1cccc(-c2n[nH]c3c2CC(=O)N(CC2CC2)C3)c1	0
O[C@@H]1C[C@@H](c2nnc3n2CCN(Cc2cccc4[nH]ccc24)C3)N(Cc2ccccc2)C1	25µM
O=C(c1ccc2c(c1)OCO2)N1C[C@@H]2C[C@H](C1)c1ccc(-c3cccc(C(F)(F)F)c3)c(=O)n1C2	28µM
CC(C)c1ccc([S+](=O)([O-])c2nnn3c2nc(N2CCC(F)CC2)c2ccccc23)cc1	0
CCc1noc(-c2ccn3c(CNC(=O)c4cc(C)cc(C)c4)nnc3c2)n1	0
O=C(CSc1nnc2ccc(-c3ccco3)nn12)NC1CCCCC1	0
OCc1c[nH]c2c1ccc1ccccc12	0
COc1ccc2c(c1)OCC(CNC(=O)c1csc(C(C)=O)c1)C2 (stereo not drawn)	0
CCOc1ccc(NC(=O)c2cnn(-c3ccc(C)cc3)c2-n2cccc2)cc1	0
CCn1c(CO)nnc1C1CC(NC(=O)c2cnc3sccn3c2=O)C1 (stereo not drawn)	28.2µM
COc1ccc(-c2noc([C@@H]3CCCN3C(=O)c3cc(F)ccc3F)n2)cc1OC	0
CCCN1CCC[C@H]1c1nc(-c2ccc(NCCOC)nc2)no1	0
SMILES	KDM5B inh
CC(NC(=O)c1n[nH]c(=O)c2ccccc12)c1ccc(F)c(F)c1 (stereo not drawn)	0
O=C(NCC1(c2ccccc2)CCCC1)c1cc2c(Cl)nc3ccccc3c2s1	0
O=C(OCC(=O)N1CCC(c2ccccc2)=N1)c1cc2c(s1)CCCC2	0
N#CCSc1ccccc1C(=O)Nc1ccc2c(c1)CCC2	0
O=c1c2nc(OCc3ccc(F)cc3)ccc2ncn1C1CC1	0
CCOc1ccc(S(=O)(=O)[C@H]2CS(=O)(=O)C[C@@H]2N2CCC3(CC2)OCCO3)cc1	0
Cc1cccc(C(=O)NC2CCN(c3cc(-c4cccs4)[nH]n3)C2)c1 (stereo not drawn)	11.2µM
Cc1ccc(C(=O)Nc2ncn(CC(=O)NCc3ccc(F)cc3)n2)cc1	0
Cc1ccc(NC(=O)Cc2nc(CSc3nncn3-c3ccccc3)cs2)cc1	0
COc1cccc(OC)c1OCc1ccon1	0
COCCC1(C(=O)O)CCN(c2ccnc3c(C(F)(F)F)cccc23)CC1	0
COCCNC(=O)Cc1c[nH]c2ncc(-c3ccccc3)cc12	39.8µM
COCC(=O)NC1CCN(c2nc3ncccc3o2)CC1	31.6µM
CC(=O)NC1(C)CCN(Cc2cccc(Oc3ccccc3)c2)CC1	0
COc1nc2nc(CCc3ccccc3)n(C)c2cc1-c1cccc(NC(C)=O)c1	35µM
CC(C)NC(=O)c1cccc(NC(=O)CCCC(=O)O)c1	0
COC(=O)c1ccccc1NC(=O)N1CCC[C@@H](O)[C@H](NC(=O)c2ccc(OCc3ccccc3)cc2)C1	25µM
COc1ccc(Cl)cc1-c1ccc2c(c1)C(=O)N1CCN(C(=O)c3cccs3)C[C@@H]1C(=O)N2	28µM
O=C(Cc1ccccc1)NC1CCN(c2ccc(S(=O)(=O)C(F)(F)F)cc2)CC1	0
COC[C@@H]1[C@H](NC(=O)c2ccc(-n3cccn3)cc2)[C@@H]2CCO[C@H]12	0
COCCN1Cc2ccc(NCc3ccccc3)nc2C(C)(C(=O)Nc2ccn(C)n2)C1 (stereo not drawn)	35µM
CC(C)(C)NC(=O)c1ccccc1SCc1ccc(F)cc1	0
O=C(Cn1cccc1-c1nc(-c2ccc3c(c2)OCO3)no1)NCCc1ccc(Cl)cc1	0
COc1cccc(CN2Cc3nc(N(C)c4ccccc4)ccc3OCC2=O)c1	31.6µM
CCCCCC1CCC(c2ccc(C(=O)CCN(C)C)cc2)CC1 (stereo not drawn)	0
SMILES	KDM5B inh
O=C(NCCC1CCCCC1)c1c[nH]c2ncccc12	0
Cc1ccc(CNC(=O)NCC2Cn3cccc3C(=O)N2C)cc1 (stereo not drawn)	0
COc1ccc(CCNC(=O)Cc2c(C)nn(C)c2C)cc1OC	0
O=C(Nc1ccc(-c2nc3ccccc3o2)cc1)C(F)(F)F	0
O=C1Nc2ccccc2CC12CCCCN2Cc1ccc(OC(F)(F)F)cc1 (stereo not drawn)	0
CN(C)C[C@@H]1CN(c2ccncn2)C[C@H]1NC(=O)CC1CCCCC1	0
COc1ccccc1-c1noc(-c2nc(-c3ccc4c(c3)OCO4)no2)n1	0
COc1ccc(CN2CCOc3nc(-c4cc(F)cc(F)c4)ncc3C2=O)cc1	0
COCCNC(=O)CCCN1C(=O)COc2ccc(C(=O)COc3ccccc3OC)cc21	0
CN(C)C[C@@H]1CN(c2ccncn2)C[C@H]1NC(=O)Cc1ccsc1	0
CCC(=O)N1CCCN(CCN(C)C)c2ccccc21	0
N#C/C(=C\c1cccc(OC(=O)c2ccc(Cl)cc2Cl)c1)C(=O)Nc1cccc(C(F)(F)F)c1	0
CC(C)c1nc2c(c(-c3ccc(Cl)cc3)n1)CCN(Cc1cccnc1)CC2	0
Cc1[nH]c2ccc(F)cc2c1CCNC(=S)NC(C)(C)C	0
NC(=O)c1cccc(-c2ccc3c(n2)CN(Cc2ccc(F)cc2)C(=O)CO3)c1	35.5µM
CCOc1ccc(NC(=O)COc2ccc(C(C)C)cc2)c2cccnc12	0
CC(C)CCNC(=O)c1ccc2c(c1)CC(=O)N2Cc1ccccc1	0
CC(C)CSc1nc2c(c(=O)n(C)c(=O)n2C)n1C/C=C/c1ccccc1	0
Cc1nnc(-c2cc(-c3cccc(O)c3)ccn2)n1-c1ccccc1	0
O=C(NCC1Cn2cccc2CN1Cc1ccccc1)c1ccncc1 (stereo not drawn)	28µM
CN(Cc1ccc(C(N)=O)cc1)Cc1ccsc1	0
